Bioassay records from PubChem BioAssay.
HCMV antiviral – blocks human cytomegalovirus replication. HFF cells, HCMV-luciferase reporter, 72 h; hits give low values. activity change, negative = inhibition, % at 57.5 µM. 410,000 tested, 4.5% active; in the data active = activity change below about -60%; inconclusive = no clear call, values can overlap the other calls; inactive = above about -39%
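Human foreskin fibroblasts infected with luciferase-reporter HCMV at MOI 1 PFU/cell, compounds at two doses. Luciferase measured 72 h post infection; normalized to buffer-only basal and Salinomycin (10uM) controls.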
Vaccinia mCherry – vaccinia inhibition (mCherry reporter) | Vaccinia virus mCherry reporter infection, fluorescence | Potency, µM (series often up to 36.5 µM), usual class: inhibitors | 310,000 tested, 0.63% active | AID 720579; calls by dose curve; tested in A549 cells; note: nearly all actives have a fitted effect of over 35% in size
FMDV inh – antivirals against foot and mouth disease virus | FMDV antiviral cell-based qHTS | Potency, µM (titrated, usually from 57.9 µM), most hits filed as inhibitors | 410,000 tested, 1.2% active; calls by dose curve; tested in HEK293T cells; note: read-out not given here; nearly all actives have a fitted effect of over 45% in size
VACV Venus inh – vaccinia inhibition (Venus reporter). Vaccinia virus Venus reporter expression, fluorescence. AID 720580. 330,000 tested, 0.46% active. Potency, µM (doses to about 36.5 µM), most hits filed as inhibitors; calls by dose curve; tested in A549 cells; note: nearly all actives have a fitted effect of over 30% in size
Sm TGR block – inhibitors of Schistosoma mansoni thioredoxin glutathione reductase | Q962Y6 | purified TGR, DTNB reduction, TNB absorbance 405 nm | Potency, µM (series often up to 114 µM), actives largely listed as inhibitors | 360,000 tested, 3% active; note: nearly all actives have a fitted effect of over 60% in size
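TGR 20 nM + NADPH 100 uM (dispensed conc.), cpd preinc 15 min RT; start with NADPH (500 uM addition) then DTNB (15 mM addition). Kinetic TNB absorbance, 405 nm filter. Four-parameter Hill fit across titration.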
HCV inhibitor – blocks hepatitis C virus; AID 651820; 340,000 tested, 3.4% active; Huh7.5.1 HCVcc-Cre infection, luciferase reporter, 44 h; Potency, µM (doses to about 41.8 µM), hits mostly inhibitors
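Compounds are dispensed onto cells plated 4 h earlier at 1,000 per well, with HCVcc-Cre virus (about 0.5 moi) added next. Following 44 h of culture, luminescent signal is measured for 15 sec after 15 min with substrate at room temperature.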
Hits are given with their value; – = inactive; ? = inconclusive; · = not tested or not shown; ! = a repeat was not active. Hits are enriched below; roughly 9.3% of the tested compounds scored in any of these assays. Unless noted, calls come from the whole dose curve; as a rule, active = well fitted curve in the direction sought with a large enough effect; inconclusive = small, poorly fitted or top-dose-only effect, or another doubt; inactive = no such curve, though single readings can be large; an effect the other way counts as inactive or inconclusive.

SMILES	HCMV antiviral	Vaccinia mCherry	FMDV inh	VACV Venus inh	Sm TGR block	HCV inhibitor
COc1ccc(NC(=O)CCCS(=O)(=O)c2nc(-c3ccccc3OC)cc(C(F)(F)F)n2)c(OC)c1	–	–	–	–	–	·
COC(=O)c1ccc(CCc2cc(O)ccc2O)cc1	·	?	–	–	·	4µM
COc1ccc(C(CNC(=O)COc2ccccc2C)N2CCCC2)cc1 (stereo not given)	–	–	–	–	–	·
O=C(Nc1cc(S(=O)(=O)N2CCCCC2)ccc1Oc1ccccc1)C1=COCCO1	–	·	–	·	–	22.4µM
CNc1nnc(SCC(=O)c2c(N)n(C3CC3)c(=O)[nH]c2=O)s1	–	–	–	–	–	–
COc1ccc(NC(=O)c2cn(-c3ccccc3)nc2-c2ccc(C)cc2)cc1	–	–	–	–	–	·
CC(C)Oc1ccc(CNC(=O)c2ccc(CS(=O)Cc3ccccc3Cl)o2)cc1 (stereo not given)	–	–	?	–	44.7µM	·
CC(=O)Cc1c(C(=O)O)c(C)nn1-c1ccccc1	–	–	–	–	–	–
O=C(CN1C(=O)NC2(CCCCC2)C1=O)Nc1ccc(F)cc1	–	–	–	–	–	–
OCCCn1c(CCNc2nc(-c3ccc(Cl)cc3)cs2)nc2cc(C(F)(F)F)ccc21	-62.5	?	–	–	·	?
COc1ccccc1N1CCN(CCCNC(=O)c2cnn(-c3cccc(Cl)c3)c2C2CCN(C(=O)OC(C)(C)C)CC2)CC1	–	?	–	–	–	·
CCn1c(SCC(=O)c2ccc3ccccc3c2)nnc1-c1ccco1	–	·	–	·	31.6µM	–
Cc1ccc(CNc2nc(N)c([N+](=O)[O-])c(NCc3ccccc3)n2)cc1	-61.2	–	–	–	–	–
C=CCn1cc(C(=O)NCc2ccc3c(c2)OCO3)c(=O)c2cc(S(=O)(=O)N(CC)CC)ccc21	–	–	–	–	–	?
CC(Oc1ccccc1F)C(=O)Nc1ccc2ccccc2c1 (stereo not given)	-77.4	?	–	–	–	–
CC(C)c1ccc2[nH]c(O)c(N=NC(=O)c3cccc(S(=O)(=O)Nc4ccccc4Cl)c3)c2c1	–	–	–	–	–	–
CN(C)C(=O)COc1ccc(C(=O)/C=C/c2cccnc2)cc1	–	–	?	–	?	?
CCOC(=O)N1C(=O)[C@@](c2ccc(Cl)cc2)(C(C)C)N1C(=O)OCC	–	?	?	13µM	11µM	–
Cc1ccccc1NS(=O)(=O)c1cccc(-c2nnc(-c3ccccc3)o2)c1	–	·	–	·	–	?
Cc1[nH]c2ccccc2c1C(=O)CN1C(=O)C(=O)N(C2CCCC2)C1=O	–	–	–	–	–	–
CCOc1nc(Nc2ccc(OC)c(Cl)c2)nc(N2CCN(c3ccc(OC)cc3)CC2)n1	?	·	–	–	–	10µM
CCCOc1ccc(-c2c(=O)n(OCc3ccc([N+](=O)[O-])cc3)c3ccccc3[n+]2[O-])cc1	–	–	–	–	–	–
c1ccc(Nc2nnc(-c3ccc4c(c3)OCO4)o2)cc1	–	·	·	·	·	·
O=C(NC1CCCC1)C(c1ccccc1)N(C(=O)c1ccco1)C1CCCC1 (stereo not given)	-77.7	–	·	–	–	–
O=C(NCCc1ccc(Cl)cc1)c1ccc(CS(=O)Cc2ccccc2Cl)o1 (stereo not given)	-65.9!	–	?	–	31.6µM!	?
SMILES	HCMV antiviral	Vaccinia mCherry	FMDV inh	VACV Venus inh	Sm TGR block	HCV inhibitor
COc1ccc(CNS(=O)(=O)c2ccc3c(c2)CC(C)N3C(=O)C2CC2)cc1 (stereo not given)	?	–	–	–	–	22.4µM
COc1cc(/C=C2\C(=N)N3N=CSC3=NC2=O)ccc1OS(=O)(=O)c1ccccc1[N+](=O)[O-]	–	–	–	–	–	–
COc1cccc(/C=N/Nc2nccnc2Cl)c1O	-96	1.3µM	13µM	?	–	2.5µM
C=CCn1c(-c2ccc3ncccc3c2)n[nH]c1=S	–	·	–	·	–	–
C=CCN(c1ccccc1)S(=O)(=O)c1cccc(C(=O)Nc2ccncc2)c1	-75.1	–	22.4µM	–	–	?
Cc1cc2nc3c(=O)[nH]c(=O)nc-3n(C)c2cc1C=O	·	·	15.8µM	·	·	·
Cc1cccc(CS(=O)(=O)Cc2ccc(C(=O)NCCc3ccccc3)o2)c1	–	–	–	–	–	–
O=C(OCc1c(F)cccc1Cl)c1cc([N+](=O)[O-])ccc1N1CCOCC1	–	?	–	–	–	11µM
CC(=O)Nc1ccc(N(C(=O)c2ccco2)C(C(=O)NC2CCCC2)c2cccs2)cc1 (stereo not given)	–	–	–	–	–	–
CN(C)/C=C/C(=O)c1ccc(Br)cc1	?	–	–	–	·	–
Nc1c(C(=O)Nc2ccccc2Br)sc2nc(-c3cccs3)ccc12	-71	?	?	?	–	·
CS(=O)(=O)c1nc(-c2ccccc2)cc(-c2ccccc2)c1C#N	·	–	?	–	–	28.2µM
O=C(c1ccc(-c2ccc([N+](=O)[O-])cc2)o1)N1CCCC(C(F)(F)F)C1 (stereo not given)	-76	–	–	–	?	?
COc1ccc(C(=O)NCCc2cccc(Cl)c2)cc1OC1CCN(C(C)=O)CC1	–	–	–	–	–	–
Cc1cc(F)ccc1NC(=O)CCS(=O)(=O)c1cc2c(cc1C)NC(=O)CO2	-104.7	–	–	–	–	·
O=C1CC(=O)Nc2cc(S(=O)(=O)N3CCN(c4ccc([N+](=O)[O-])cc4)CC3)ccc2N1	–	·	–	·	11.2µM	–
COc1ccc2cc(C(=O)N3CCc4ccccc43)[nH]c2c1	–	·	–	·	–	–
COc1ccc(-c2nc3ccc([N+](=O)[O-])cc3o2)cc1	-91.9	–	–	–	–	–
COCCN(C(=O)CCC(=O)Nc1cc(C)on1)C(C(=O)NC1CCCC1)c1ccc(C)cc1 (stereo not given)	–	–	–	–	–	–
Cc1cc(C)nc(SCc2ccc(C(=O)N/N=C3\CCCC(=O)C3)cc2)n1	–	–	–	–	–	?
COc1ccc(CN2CCN(Cc3ccco3)CC2)cc1OC	–	·	–	·	–	–
C[C@@H](C(=O)NCc1ccccc1)[C@@H]1C[C@@]1(C)[C@@H](NC(=O)OCc1ccccc1)c1ccccc1	–	?	–	–	–	?
CCc1nc2ccccc2c(C(=O)OCC(=O)Nc2cccc(S(=O)(=O)N3CCOCC3)c2)c1C	–	·	20µM	·	–	11.2µM
COc1ccc(C(=O)Nc2ccc3[nH]ccc3c2)cc1	–	?	8.91µM	–	·	?
